We go through 38 compounds from PubChem BioAssay (Tox21).

Records with an inconclusive call do not appear. Calls of active or inactive are those of the source. Unless noted, the call rests on the fitted dose curve; in most records, active means well fitted cell-killing curve with a large enough effect in the repeat runs; inconclusive means weak or mixed curves, or effect the other way; inactive means no such curve, though single readings can be large or run the other way.
On the % scale 0 is the no-effect control and ±100 the full control effect.

The nature of one experiment: qHTS assay to identify small molecule antagonists of the sonic hedgehog signaling (Shh) pathway - cell viability counter screen (AID 1259367). Further: nearly all actives have a fitted effect of over 55% in size. Further: potency means the concentration at half of the fitted maximal effect. The settings on record: NIH/3T3 Gli1-Luc viability, CellTiter-Fluor, 24 h; series mostly up to 92.4 µM; viability change, negative = cytotoxic: at the top concentration. The method, boiled down: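 NIH/3T3-derived Gli1-Luc reporter cells, 2,000/well, plated 4 hr before compound addition, then stimulated with conditioned medium for 24 hr at 37C. Viability measured in the same wells by CellTiter-Fluor fluorescence, reagent added at 23 hr for 1 hr.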
On the technique in general: In qHTS, concentration-response curves come from the screen itself.
As to `CC1CCCCC1NC(=O)Nc1ccccc1` (stereo not drawn), the “viability change, negative = cytotoxic” value is -5.33% (inactive).
For `CCCSC(=O)N(CCC)CCC`, the “viability change, negative = cytotoxic” value is -0.888% (inactive).
Regarding `CC1(C(=O)Nc2ccc(O)c(Cl)c2Cl)CCCCC1`, the Potency was 43.3 µM (active).
Regarding `N#CC(CCc1ccc(Cl)cc1)(Cn1cncn1)c1ccccc1` (stereo not drawn), the Potency was 27.3 µM (active).
On to `CCS(=O)(=O)CCSP(=O)(OC)OC`, for which the “viability change, negative = cytotoxic” value is -20.6% (inactive).
With `[As]#[In]`, the “viability change, negative = cytotoxic” value is -1.52% (inactive).
Still for that read-out and setting: to `O=C(CCN1CC1)OCC(CO)(COC(=O)CCN1CC1)COC(=O)CCN1CC1` belongs 3.1% (inactive).
Take `COc1cccc2c1cc([N+](=O)[O-])c1c(C(=O)O)cc3c(c12)OCO3`: the Potency is 12.2 µM (active).
Take `Fc1ccc(C2(Cn3cncn3)OC2c2ccccc2Cl)cc1` (stereo not drawn): the “viability change, negative = cytotoxic” value was -12.7% (inactive).
On to `COC(=O)COc1ccc(Cl)cc1Cl`, for which the “viability change, negative = cytotoxic” value is -2.59% (inactive).
In the case of `CCCCC(=O)Cl`, the “viability change, negative = cytotoxic” value is -1.17% (inactive).
Still for that read-out and setting: to `O=[N+]([O-])c1cccc(O)c1` belongs 2.69% (inactive); to `CCCCN(CCCCO)N=O`, 1.18% (inactive); to `CCCCCCBr`, 0.138% (inactive).
Same read-out and setting: to `CCCSP(=O)(OCC)Oc1ccc(Br)cc1Cl` (stereo not drawn) belongs -4.09% [at 42.5 µM] (inactive); to `Cc1ccccc1CO[C@@H]1C[C@@]2(C(C)C)CC[C@]1(C)O2`, 1.69% (inactive); to `O=[N+]([O-])c1cccc2c([N+](=O)[O-])cccc12`, 0.669% (inactive).
Turning to `CCNc1nc(NC(C)C)nc(OC)n1`, the “viability change, negative = cytotoxic” value was 0.388% (inactive).
Consider `COC(C)(C)C`, for which the “viability change, negative = cytotoxic” value was 0.448% (inactive).
Still for that read-out and setting: to `CC(C)COP(=O)(OCC(C)C)OCC(C)C` belongs 2.17% (inactive); to `CNC(=O)Oc1cccc(C(C)C)c1`, 1.44% (inactive).
On the same count and under the same terms, to `COc1cc(OC)nc(Sc2cccc(Cl)c2C(=O)O)n1` belongs 4.57% (inactive).
Take `C[C@]1(O)CC[C@H]2[C@@H]3CCC4=CC(=O)CC[C@]4(C)[C@@]3(F)[C@@H](O)C[C@@]21C`: the “viability change, negative = cytotoxic” value was 3.18% (inactive).
Turning to `CCC#N`, the “viability change, negative = cytotoxic” value was 3.77% (inactive).
In the case of `CC(C1CC1)C(O)(Cn1cncn1)c1ccc(Cl)cc1` (stereo not drawn), the “viability change, negative = cytotoxic” value is -8.61% (inactive).
Same read-out and setting: to `CC1CCC(=O)O1` (stereo not drawn) belongs -5.47% (inactive); to `CC(C)[N+](=O)[O-]`, -3.22% (inactive).
Take `CCOC(=O)NC(=S)Nc1ccccc1NC(=S)NC(=O)OCC`: the “viability change, negative = cytotoxic” value was -15.7% (inactive).
Regarding `COCC(=O)N(c1c(C)cccc1C)N1CCOC1=O`, the “viability change, negative = cytotoxic” value was -4.49% (inactive).
The same measure, in the same setting: to `CCOP(=S)(Oc1cnc(C(C)(C)C)nc1)OC(C)C` (stereo not drawn) belongs 1.26% (inactive); to `O=[N+]([O-])c1cc(Cl)c(Cl)c(Cl)c1`, -0.838% (inactive); to `CCCCOC(=O)c1ccccc1N`, -1.04% (inactive).
Same read-out and setting: to `ClCC(Cl)Cl` belongs -2.1% (inactive).
The same measure, in the same setting: to `N#CC(O)c1ccccc1` (stereo not drawn) belongs 10.5% (inactive).

A short description of a further experiment: qHTS assay to identify small molecule agonists of the sonic hedgehog signaling (Shh) pathway (AID 1259368; calls by dose curve; further: nearly all actives have a fitted effect of over 15% in size). Conditions: NIH/3T3 Gli1-Luc reporter, luciferase, 24 h, stronger effect = higher value; series mostly up to 92.4 µM; activity change: at the top concentration. The method, boiled down: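 NIH/3T3-derived 3T3Gli1-Luc cells carrying a stably integrated Gli1 response element–firefly luciferase reporter were plated, left 4 hr at 37 C, then given compounds in DMSO for 24 hr. Luminescence was read 30 min after adding luciferase reagent.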
With `CC1CCCCC1NC(=O)Nc1ccccc1` (stereo not drawn), the “activity change” value was 2.94% (inactive).
On to `CCCSC(=O)N(CCC)CCC`, for which the “activity change” value is -0.0181% (inactive).
The same measure, in the same setting: to `CC1(C(=O)Nc2ccc(O)c(Cl)c2Cl)CCCCC1` belongs -2.87% (inactive); to `N#CC(CCc1ccc(Cl)cc1)(Cn1cncn1)c1ccccc1` (stereo not drawn), -13.4% (inactive).
For `CCS(=O)(=O)CCSP(=O)(OC)OC`, the “activity change” value is 2.37% (inactive).
Same read-out and setting: to `[As]#[In]` belongs 0.085% (inactive).
Regarding `C=CCC1=C(C)[C@@H](OC(=O)[C@@H]2[C@@H](C=C(C)C)C2(C)C)CC1=O`, the “activity change” value was -12.8% (inactive).
Consider `O=C(CCN1CC1)OCC(CO)(COC(=O)CCN1CC1)COC(=O)CCN1CC1`, for which the “activity change” value is 0.14% (inactive).
On to `COc1cccc2c1cc([N+](=O)[O-])c1c(C(=O)O)cc3c(c12)OCO3`, for which the “activity change” value was -21.3% (inactive).
The same measure, in the same setting: to `CC(CC(C#N)(c1ccccc1)c1ccccc1)N(C)C` (stereo not drawn) belongs -2.28% (inactive); to `Fc1ccc(C2(Cn3cncn3)OC2c2ccccc2Cl)cc1` (stereo not drawn), -0.472% (inactive); to `COC(=O)COc1ccc(Cl)cc1Cl`, 0.299% (inactive).
In the case of `CCCCC(=O)Cl`, the “activity change” value was -2.17% (inactive).
Still for that read-out and setting: to `O=[N+]([O-])c1cccc(O)c1` belongs -1.86% (inactive); to `CCCCN(CCCCO)N=O`, 0.0216% (inactive); to `CCCCCCBr`, -2.15% (inactive).
With `CCCSP(=O)(OCC)Oc1ccc(Br)cc1Cl` (stereo not drawn), the “activity change” value is -1.98% [at 42.5 µM] (inactive).
Take `O=C(Nc1ccccc1)N(Cc1ccc(Cl)cc1)C1CCCC1`: the “activity change” value is -3.86% (inactive).
With `Cc1ccccc1CO[C@@H]1C[C@@]2(C(C)C)CC[C@]1(C)O2`, the “activity change” value is 0.086% (inactive).
In the case of `O=[N+]([O-])c1cccc2c([N+](=O)[O-])cccc12`, the “activity change” value is -1.39% (inactive).
The same measure, in the same setting: to `CCNc1nc(NC(C)C)nc(OC)n1` belongs 0.0069% (inactive); to `COC(C)(C)C`, -2.21% (inactive).
Turning to `CC(C)COP(=O)(OCC(C)C)OCC(C)C`, the “activity change” value was 0.833% (inactive).
For the compound `CNC(=O)Oc1cccc(C(C)C)c1`, the “activity change” value is -0.149% (inactive).
Same read-out and setting: to `COc1cc(OC)nc(Sc2cccc(Cl)c2C(=O)O)n1` belongs 0.064% (inactive).
With `C[C@]1(O)CC[C@H]2[C@@H]3CCC4=CC(=O)CC[C@]4(C)[C@@]3(F)[C@@H](O)C[C@@]21C`, the “activity change” value was -1.14% (inactive).
Still for that read-out and setting: to `CCC#N` belongs 0.721% (inactive).
On the same count and under the same terms, to `CC(C1CC1)C(O)(Cn1cncn1)c1ccc(Cl)cc1` (stereo not drawn) belongs 0.238% (inactive).
As for `CC1CCC(=O)O1` (stereo not drawn), the “activity change” value was -0.494% (inactive).
The same measure, in the same setting: to `CC(C)[N+](=O)[O-]` belongs 0.0052% (inactive); to `COc1cccc(C(=O)NN(C(=O)c2cc(C)cc(C)c2)C(C)(C)C)c1C`, -3.58% (inactive).
As to `CCOC(=O)NC(=S)Nc1ccccc1NC(=S)NC(=O)OCC`, the “activity change” value is 7.34% (inactive).
For `COCC(=O)N(c1c(C)cccc1C)N1CCOC1=O`, the “activity change” value is -0.147% (inactive).
In the case of `CCOP(=S)(Oc1cnc(C(C)(C)C)nc1)OC(C)C` (stereo not drawn), the “activity change” value was -0.402% (inactive).
